Reference: PubChem BioAssay (NCATS)
Inconclusive results are not listed. Activity calls are given as the source filed them. The call rests on the fitted dose curve; in most records, active means well fitted curve in the direction sought with a large enough effect; inconclusive means small, poorly fitted or top-dose-only effect, or another doubt; inactive means no such curve, though single readings can be large; an effect the other way counts as inactive or inconclusive.

Key:
[1] = system: Zika virus NS2B-NS3 protease; test: Primary screen GU AMC qHTS for Zika virus inhibitors (AID 1347154); further: nearly all actives have a fitted effect of over 70% in size
How it was run: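 Fluorogenic AMC-substrate cleavage by noncovalent NS2B-NS3 protease complex (25 nM, pH 8.0 Tris buffer with Tween 20) followed for 15 minutes at room temperature (~20% conversion). Percent inhibition from ex340/em450 signal change, fitted by 4-parameter Hill equation.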

[2] = qHTS to identify inhibitors of the type 1 interferon - major histocompatibility complex class I in skeletal muscle: primary screen against the NCATS Pharmaceutical Collection (AID 1347407);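 further: luminescence of HiBiT knocked into endogenous HLA-B as interferon-induced MHC class I level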
How it was run: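 HLA-B HiBiT myoblasts, dexamethasone-free growth medium + 4 ng/ml IFN-b; compounds pinned 1 h after seeding, […] from 46 uM; 24 h, 37 C, 5% CO2; lytic HiBiT detection, 10 min RT, luminescence.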

[3] = target: Protein phosphatase 1D (Homo sapiens) (UniProt O15297); test: RapidFire Mass Spectrometry qHTS Assay for Modulators of WT P53-Induced Phosphatase 1 (WIP1) (AID 1347424);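 further: amount of dephosphorylated VEPPL-S-QETFS peptide product formed by WIP1; series mostly up to about 63 µM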
How it was run: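 RapidFire mass spectrometry measured dephosphorylated peptide after 5 min room-temperature reaction of 2 uM VEPPL-pS-QETFS with 10 nM WIP1 (50 mM Tris-HCl pH 7.5, 30 mM MgCl2, 0.1 mM EGTA, BSA), following 1 hr compound preincubation; 1 uM isotope-labelled product standard.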

[4] = target: Protein phosphatase 1D (Homo sapiens) (UniProt O15297); test: Rhodamine-PBP qHTS Assay for Modulators of WT P53-Induced Phosphatase 1 (WIP1) (AID 1347425)
How it was run: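 Steps: enzyme with Rh-PBP sensor and compounds, room-temperature incubation of 1 hr, baseline read, addition of VEPPL-pS-QETFS (10 uM final), kinetic fluorescence reads at 525/598 nm. Activity equals final minus baseline signal.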

[5] = qHTS to identify inhibitors of the type 1 interferon - major histocompatibility complex class I in skeletal muscle: primary screen against the NCATS Mechanism Interrogation Plate v5.0 (MIPE) Libary (AID 1347411); further: nearly all actives have a fitted effect of over 65% in size
How it was run: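 Seed engineered human myoblasts (HLA-B HiBit) in medium without dexamethasone containing 4 ng/ml IFN-beta; after 1 hr add compound titrations (top 46 uM final). Incubate 24 hrs at 37 C, lyse 10 min with HiBiT reagent, read luminescence.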

Measured: Potency

Chain of Protein phosphatase 1D (Homo sapiens) (O15297 whole entry, looked up): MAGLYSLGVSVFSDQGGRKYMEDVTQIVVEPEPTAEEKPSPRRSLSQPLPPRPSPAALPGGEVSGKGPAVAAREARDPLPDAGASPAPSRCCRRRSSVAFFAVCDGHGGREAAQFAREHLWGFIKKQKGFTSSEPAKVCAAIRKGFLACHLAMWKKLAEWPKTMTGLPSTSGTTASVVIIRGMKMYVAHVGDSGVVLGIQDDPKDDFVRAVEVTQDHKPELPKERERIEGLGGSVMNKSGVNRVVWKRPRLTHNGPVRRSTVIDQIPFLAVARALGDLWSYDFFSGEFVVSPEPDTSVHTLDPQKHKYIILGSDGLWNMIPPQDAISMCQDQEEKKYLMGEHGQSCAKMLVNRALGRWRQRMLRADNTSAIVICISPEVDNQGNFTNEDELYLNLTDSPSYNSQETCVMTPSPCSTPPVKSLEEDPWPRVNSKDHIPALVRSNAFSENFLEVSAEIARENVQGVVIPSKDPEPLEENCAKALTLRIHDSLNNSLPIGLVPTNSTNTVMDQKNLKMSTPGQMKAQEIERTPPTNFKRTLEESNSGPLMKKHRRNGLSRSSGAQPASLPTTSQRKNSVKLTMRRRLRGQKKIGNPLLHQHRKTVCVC

OC1(c2ccccc2)CCNCC1
not listed: [5]
inactive: all other assays above

NS(=O)(=O)c1cc2c(cc1Cl)CN(C1CCCCC1)C2=O
not listed: [5]
inactive: all other assays above

Cc1cccc(OCC(O)CNC(C)(C)C)c1C (stereo not given)
not listed: [5]
inactive: all other assays above

CC(=O)N(CC(O)CO)c1c(I)c(C(=O)NCCO)c(I)c(C(=O)NCC(O)CO)c1I (stereo not given)
not listed: [5]
inactive: all other assays above

COc1ccc2c(c1)CCCC2=O
not listed: [5]
inactive: all other assays above

CC(=O)OCC[N+](C)(C)C
not listed: [5]
inactive: all other assays above

O=C1CC(c2ccc(Cl)cc2)CC(=O)N1
not listed: [5]
inactive: all other assays above

COc1cc2c(cc1OC)C(=O)CC2
not listed: [5]
inactive: all other assays above

Cc1cc(C(C)(C)C)c(O)c(C(C)(C)C)c1
not listed: [5]
inactive: all other assays above

CC(C)NCCCC1(C(N)=O)c2ccccc2-c2ccccc21
not listed: [5]
inactive: all other assays above

Clc1ccc2c(c1)Nc1ccccc1S2
not listed: [5]
inactive: all other assays above

CCC(CN)=C(c1ccccc1)c1ccccc1
not listed: [5]
inactive: all other assays above

Cc1onc(-c2c(Cl)cccc2Cl)c1C(=O)Cl
not listed: [5]
inactive: all other assays above

Oc1cccc2[nH]ccc12
not listed: [5]
inactive: all other assays above

COC(=O)c1cc(S(N)(=O)=O)ccc1OC
not listed: [5]
inactive: all other assays above

CN1C(=O)CC(C)(c2ccccc2)C1=O (stereo not given)
not listed: [5]
inactive: all other assays above

NC(=O)NS(=O)(=O)c1ccc(Cl)cc1
not listed: [5]
inactive: all other assays above

CCCCN(CCCC)C(C(N)=O)c1ccc(OC)cc1 (stereo not given)
not listed: [5]
inactive: all other assays above

CCCCCCCCCCCCCCCCCCN(C)C
not listed: [5]
inactive: all other assays above

CCC(C(=O)OCCN1CCOC(c2ccccc2)C1C)c1ccccc1 (stereo not given)
not listed: [5]
inactive: all other assays above

Nc1ncnc2c1ncn2Cc1c(F)cccc1Cl
not listed: [5]
inactive: all other assays above

CCOc1ccccc1OCC1CNCCO1 (stereo not given)
not listed: [5]
inactive: all other assays above

Cc1cccc(C)c1NC(=O)c1ccc(N)cc1
inactive: [1] | [3] | [4]

CC(C)(c1ccc(O)cc1)c1ccc(O)cc1
inactive: [1] | [3]

Nc1cc(C(F)(F)F)ccc1S
inactive: [1] | [2] | [4]

O=C(Nc1ccc(Cl)cc1)Nc1ccc(Cl)c(Cl)c1
inactive: [1] | [3] | [4]

CC(C)=CCNc1ncnc2c1ncn2[C@@H]1O[C@H](CO)[C@@H](O)[C@H]1O
inactive: [1] | [3] | [4]

CCCCC(=O)OCC(=O)[C@H]1[C@H](C)C[C@H]2[C@@H]3C[C@H](F)C4=CC(=O)C=C[C@]4(C)[C@@]3(F)[C@@H](O)C[C@@]21C
inactive: [1] | [3] | [4]

C/C(=N/NC(=O)c1ccncc1)C(=O)O
inactive: [1] | [2] | [4]

CCCC(=O)O[C@]1(C(=O)COC(=O)CC)CC[C@H]2[C@@H]3CCC4=CC(=O)CC[C@]4(C)[C@H]3[C@@H](O)C[C@@]21C
inactive: [1] | [3] | [4]

OC[C@]1(O)OC[C@@H](O)[C@H](O)[C@@H]1O
inactive: [1] | [3] | [4]

CCC1=C[C@@H]2CN(C1)Cc1c([nH]c3ccccc13)[C@@](C(=O)OC)(c1cc3c(cc1OC)N(C)[C@H]1[C@@](O)(C(=O)OC)[C@H](OC(C)=O)[C@]4(CC)C=CCN5CC[C@]31[C@@H]54)C2
not listed: [2]
inactive: all other assays above

CC(C)NC(=O)c1ccc(C=O)cc1
inactive: [1] | [2] | [4]

O=C(O)c1[nH]n(-c2ccc(S(=O)(=O)O)cc2)c(=O)c1N=Nc1ccc(S(=O)(=O)O)cc1
inactive: [1] | [3] | [4]

O=C1CCCc2c(O)cccc21
inactive: [1] | [3] | [4]

CC(=O)[C@@]1(O)CC[C@H]2[C@@H]3C[C@H](C)C4=CC(=O)CC[C@]4(C)[C@H]3CC[C@@]21C
inactive: [1] | [3] | [4]

CC(C)(Oc1ccc(Cl)cc1)C(=O)OCCCOC(=O)C(C)(C)Oc1ccc(Cl)cc1
inactive: [1] | [2] | [4]

CCOC(=O)C(O)c1ccccc1 (stereo not given)
inactive: [1] | [2] | [4]

Cc1oc(=O)oc1COC(=O)[C@@H]1N2C(=O)[C@@H](NC(=O)[C@H](N)c3ccccc3)[C@H]2SC1(C)C
inactive: [1] | [3] | [4]

CCCCCCCCCCCC[N+](C)(C)Cc1ccccc1
inactive: [1] | [3] | [4]

COc1ccccc1OCC1CNC(=O)O1 (stereo not given)
inactive: [1] | [2] | [4]
